The list is not random: actives were taken first. Their share in the collection is about 19%.
Pf growth 48h: inhibits P. falciparum growth in the first generation, 48 h | P. falciparum luciferase growth in erythrocytes, 48 h | Potency, µM (series often up to 28.7 µM), actives largely listed as inhibitors | 5.9% of 310,000 active | AID 504832
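First compound was added to culture medium, then infected red cells at 0.1% parasitemia and 2% hematocrit (final). After incubation at 37 C under 5% CO2, luciferase detection reagent was dispensed and light output recorded.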
CHX counter: counter-screen for Shiga toxin inhibitors: cycloheximide protein synthesis inhibition. max response, %. cell reporter, cycloheximide protein synthesis inhibition counterscreen. AID 2314. 12% of 300,000 active; in the data active = max response mostly above about 13%, no sharp cut-off; inactive = mostly below about 14%; note: read at 38.3 µM for the half of the compounds with a filed dose
Pf growth 96h: P. falciparum growth inhibition at 96 hours; P. falciparum luciferase reporter growth, 96 h; Potency, µM (doses to about 28.7 µM), hits mostly inhibitors; 6.9% of 320,000 active
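Cell-based qHTS: luciferase-tagged P. falciparum in erythrocytes (2% hematocrit, 0.05% parasitemia final) incubated with compounds for 96 hours, 37 C, 5% CO2; luciferase detection reagent then added and luminescence measured.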
AMA1 RON2 block: disrupts binding of P. falciparum AMA1 to RON2 | AlphaScreen AMA1-biotinylated RON2 peptide binding | Potency, µM (titrated, usually from 58.2 µM), usual class: inhibitors | 0.2% of 360,000 active | AID 720542; note: nearly all actives have a fitted effect of over 45% in size
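AMA1 (3D7) with his tag at 25 nM final met compounds first, then biotinylated RON2 peptide at 25 nM; detection used donor plus acceptor beads, 10 µg/mL apiece, read by AlphaScreen after 30 min at room temperature.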
SARS PLP yeast: blocks SARS-CoV papain-like protease in a yeast assay. S. cerevisiae expressing SARS-CoV PLpro, growth rescue. Potency, µM (series often up to 32.9 µM), usual class: activators. 0.19% of 330,000 active; calls by dose curve; note: nearly all actives have a fitted effect of over 55% in size
Shiga inhibitor: Shiga toxin inhibition; Vero cells, Shiga toxin protein synthesis inhibition reporter; inhibition, % at 38.7 µM; 9.2% of 290,000 active; AID 2315; in the data active = inhibition mostly above about 28%, no sharp cut-off; inactive = mostly below about 43%
Hits are given with their value; [ ] = dose if it differs, or a comment. Unless noted, calls come from the whole dose curve; as a rule, active = well fitted curve in the direction sought with a large enough effect; inconclusive = small, poorly fitted or top-dose-only effect, or another doubt; inactive = no such curve, though single readings can be large; an effect the other way counts as inactive or inconclusive.

`O=C(N/N=C/c1cc([N+](=O)[O-])ccc1O)C12CC3CC(CC(C3)C1)C2` gave Pf growth 48h 8.3µM, CHX counter 25, Pf growth 96h inactive, AMA1 RON2 block inactive, SARS PLP yeast inconclusive and Shiga inhibitor inactive.
For C[C@@H](NC(=O)[C@@H]1Cc2ccccc2CN1C(=O)OC(C)(C)C)C(=O)NC1CCCCC1 the results were Pf growth 48h inconclusive, CHX counter inactive, Pf growth 96h 13.1µM, AMA1 RON2 block inactive, SARS PLP yeast inactive and Shiga inhibitor inactive.
For CCCNC(=O)c1cc(S(=O)(=O)N2CCCCC2)ccc1N1CCOCC1 the results were Pf growth 48h inconclusive, Pf growth 96h inactive, AMA1 RON2 block inactive and SARS PLP yeast inactive.
Screening COc1cccc(CN2CCN(C(=O)CCc3nnc(C4CCCCC4)o3)CC2=O)c1 returned Pf growth 48h inconclusive, CHX counter inactive, Pf growth 96h inconclusive, AMA1 RON2 block inactive, SARS PLP yeast inactive and Shiga inhibitor inactive.
COc1ccc(C(=O)Nc2ccccc2C(=O)NC(Cc2ccc(O)cc2)C(=O)NNC(=O)c2ccccc2Cl)cc1 (stereo unspecified) was read as Pf growth 48h 5.22µM, CHX counter 11.5, Pf growth 96h inactive, AMA1 RON2 block inactive, SARS PLP yeast inactive and Shiga inhibitor inactive.
`CCN(CC)Cc1c(C(=O)N/N=C/c2cccs2)nnn1-c1nonc1N` gave Pf growth 48h inactive, CHX counter inactive, Pf growth 96h inactive, AMA1 RON2 block inactive, SARS PLP yeast inactive and Shiga inhibitor inactive.
`CCCOC(=O)c1ccc(Oc2cn[nH]c2-c2ccc(O)cc2O)cc1` gave Pf growth 48h inconclusive, CHX counter inactive, Pf growth 96h 13µM, AMA1 RON2 block inactive, SARS PLP yeast inactive and Shiga inhibitor inactive.
COc1cc(CNC(=O)c2ccc3oc(C(C)C)nc3c2)cc(OC)c1 was read as Pf growth 48h inconclusive, CHX counter 14, Pf growth 96h inactive, AMA1 RON2 block inactive, SARS PLP yeast inactive and Shiga inhibitor inactive.
O=C(COC(=O)Cc1ccccc1)Nc1ccc(SC(F)F)cc1 was read as Pf growth 48h inactive, CHX counter inactive, Pf growth 96h inactive, AMA1 RON2 block inactive, SARS PLP yeast inactive and Shiga inhibitor inactive.
Oc1ccc(C[C@H]2CNCCN2CCC23CC4CC(CC(C4)C2)C3)cc1 was read as Pf growth 48h inconclusive, Pf growth 96h inconclusive, AMA1 RON2 block inactive and SARS PLP yeast inactive.
Screening CS(=O)(=O)N1N=C(c2cccs2)CC1c1ccc(Cl)o1 (stereo unspecified) returned Pf growth 48h inactive, CHX counter 36, Pf growth 96h inactive, AMA1 RON2 block inactive, SARS PLP yeast inactive and Shiga inhibitor 66.
For CCOC(=O)C1=C(O)/C(=C/c2ccc(OCC(=O)O)c(OC)c2)SC1=Nc1ccc(OC)cc1 the results were Pf growth 48h inconclusive, CHX counter inactive, Pf growth 96h inconclusive, AMA1 RON2 block inactive, SARS PLP yeast inactive and Shiga inhibitor inactive.
`Cc1cc([N+](=O)[O-])ccc1NC(=O)c1csc(C)c1C` gave Pf growth 48h inactive, CHX counter 63, Pf growth 96h inactive, AMA1 RON2 block inactive, SARS PLP yeast inconclusive and Shiga inhibitor 99.
For CCN(C[C@H]1N[C@@](Cc2ccccc2)(C(=O)OC)[C@H]2C(=O)N(Cc3ccccc3)C(=O)[C@@H]12)C(=O)Nc1ccc(C(F)(F)F)cc1 the results were AMA1 RON2 block inactive and SARS PLP yeast inactive.
For COc1cccc(COC(=O)c2ccc3c(=O)n4c(nc3c2)CCC4)c1OC the results were Pf growth 48h 13.1µM, Pf growth 96h inconclusive, AMA1 RON2 block inactive and SARS PLP yeast inactive.
For C=CCNCCCOc1ccc(C)cc1Br the results were Pf growth 48h inactive, CHX counter 27.1, Pf growth 96h inactive, AMA1 RON2 block inactive, SARS PLP yeast inactive and Shiga inhibitor 65.0.
`O=C(CNC(=S)NC(=O)c1ccco1)c1ccccc1` gave Pf growth 48h inactive, CHX counter 37, Pf growth 96h inactive, AMA1 RON2 block inactive, SARS PLP yeast inactive and Shiga inhibitor 75.
O=C(O)CCC(=O)N1N=C(c2cccs2)CC1c1ccc(Br)cc1 (stereo unspecified) was read as Pf growth 48h inactive, CHX counter inactive, Pf growth 96h inactive, AMA1 RON2 block inactive, SARS PLP yeast inactive and Shiga inhibitor inactive.
C/C(CC(=O)Nc1ccc(Cl)cc1C(F)(F)F)=N\NC(=O)c1ccccn1 was read as Pf growth 48h inactive, CHX counter 40.8, Pf growth 96h inactive, AMA1 RON2 block inactive, SARS PLP yeast inactive and Shiga inhibitor 75.8.

Screening data (PubChem)
